Reference: PubChem BioAssay (NCI)
About 79,000 compounds went through this panel and 15% of them were active in at least one assay; those are over-represented in the sample as a whole. Activity calls are given as the source filed them. Cut-off read from the data, not from the text of the source: active = growth inhibition above about 70%; inactive = the rest.

How the values were obtained:
[1] = NCI Yeast Anticancer Drug Screen. Data for the rad52 strain (AID 147);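 note: 0% = growth of vehicle-treated control cultures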; conditions: S. cerevisiae rad52 mutant growth inhibition, active compounds read high
How it was run: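 Yeast strain carrying a DNA damage repair alteration was exposed to test compounds. Growth inhibition was measured relative to vehicle-treated controls.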

[2] = NCI Yeast Anticancer Drug Screen. Data for the rad50EPP+ strain (AID 151);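 note: 0% = growth of vehicle-treated control cultures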; conditions: S. cerevisiae rad50 mutant strain, active compounds read high
How it was run: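 Yeast strain carrying rad50 alteration (rad50EPP+) exposed to compounds; growth inhibition measured relative to vehicle-treated controls.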

[3] = NCI Yeast Anticancer Drug Screen. Data for the mgt1 strain (AID 153); conditions: S. cerevisiae mgt1 mutant growth inhibition, active compounds read high
How it was run: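 Yeast mgt1 strain (DNA repair/cell-cycle alteration panel) exposed to compounds; growth inhibition measured relative to vehicle-treated controls.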

[4] = NCI Yeast Anticancer Drug Screen. Data for the rad50 strain (AID 155);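 note: 0% = growth of vehicle-only cultures of the same strain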; conditions: S. cerevisiae rad50 strain growth inhibition, active compounds read high
How it was run: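 Cells are treated with compound, grown, and their growth is then scored against vehicle-only cultures of the same repair-deficient yeast strain.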

[5] = NCI Yeast Anticancer Drug Screen. Data for the mec2-1 strain (AID 157); conditions: S. cerevisiae mec2-1 strain, active compounds read high
How it was run: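 mec2-1 yeast strain, carrying an alteration in DNA damage repair or cell cycle control, was exposed to compounds; growth inhibition was measured relative to vehicle-treated controls.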

[6] = NCI Yeast Anticancer Drug Screen. Data for the rad14 strain (AID 159);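 note: 0% = growth of vehicle-treated control cultures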; conditions: S. cerevisiae rad14 strain growth inhibition, active compounds read high
How it was run: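 Readout: yeast growth inhibition, referenced to vehicle-only cultures. Strain bears a defined alteration in DNA damage repair.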

[7] = NCI Yeast Anticancer Drug Screen. Data for the sgs1 mgt1 strain (AID 161);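 note: 0% = growth of cultures given vehicle only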; conditions: S. cerevisiae sgs1 mgt1 strain, active compounds read high
How it was run: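 Compounds are added to genetically altered yeast, and growth is compared with cultures given vehicle alone to give percent inhibition.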

[8] = NCI Yeast Anticancer Drug Screen. Data for the CLN2oe strain (AID 163);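 note: 0% = growth of vehicle-only control cultures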; conditions: S. cerevisiae CLN2oe strain, active compounds read high
How it was run: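 Yeast cells carrying a defined cell-cycle control alteration were exposed to test compounds. Growth inhibition was scored against vehicle-treated control cultures.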

[9] = NCI Yeast Anticancer Drug Screen. Data for the cln2 rad14 strain (AID 165);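 note: 0% = growth equal to vehicle treated cultures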; conditions: S. cerevisiae cln2 rad14 strain, active compounds read high
How it was run: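 Yeast carrying cln2 and rad14 alterations (cell cycle control and DNA damage repair) were exposed to compounds. Growth inhibition was measured against vehicle-treated controls.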

[10] = NCI Yeast Anticancer Drug Screen. Data for the bub3 strain (AID 167); conditions: S. cerevisiae bub3 mutant strain, active compounds read high
How it was run: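 Part of a panel of yeast mutants defective in DNA damage repair or cell cycle regulation. Each strain is grown with compound, and inhibition is calculated relative to solvent-treated cultures.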

[11] = NCI Yeast Anticancer Drug Screen. Data for the wt2 strain (AID 169);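 note: 0% = growth of vehicle-treated yeast cultures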; conditions: S. cerevisiae wt2 strain growth inhibition, active compounds read high
How it was run: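 Yeast cells were exposed to test compounds, and growth inhibition was measured relative to vehicle-treated controls.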

[12] = NCI Yeast Anticancer Drug Screen. Data for the mlh1 strain (AID 171);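 note: 0% = growth of vehicle-treated control cultures of the same strain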; conditions: S. cerevisiae mlh1 strain growth inhibition, active compounds read high
How it was run: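 Yeast carrying a defined genetic alteration in DNA damage repair or cell cycle control were exposed to test compounds. Growth inhibition was measured relative to vehicle-treated controls.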

[13] = NCI Yeast Anticancer Drug Screen. Data for the sgs1 strain (AID 173);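 note: 0% = growth of vehicle-only control cultures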; conditions: S. cerevisiae sgs1 mutant, active compounds read high
How it was run: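 Yeast mutant strains carrying defined defects in DNA damage repair or cell cycle control were exposed to test compounds. Growth inhibition was scored against vehicle-treated controls.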

[14] = NCI Yeast Anticancer Drug Screen. Data for the mlh1 rad18 strain (AID 175); conditions: S. cerevisiae mlh1 rad18 strain growth inhibition; at 50.0 µM; active compounds read high
How it was run: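 Growth inhibition of the yeast strain was measured after compound exposure and expressed relative to vehicle-treated controls. The strain carries defined defects in DNA damage repair.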

[15] = NCI Yeast Anticancer Drug Screen. Data for the rad18 strain (AID 177); conditions: S. cerevisiae rad18 mutant growth inhibition, active compounds read high
How it was run: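 Yeast carrying a defined DNA damage repair alteration were exposed to compounds. Growth inhibition was expressed relative to vehicle-treated controls.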

[16] = at 5.0 µM (retest, dose inferred, filed as 0.5)
[17] = at 50.0 µM (retest, dose inferred, filed as 5.0)

Measured: growth inhibition

CC1=C(CO)C2=C(C)C3(CC3)[C@@](C)(O)C(=O)C2=C1
inactive: [1]; at 1.2 µM 1% | [1]; at 3.7 µM 9% | [1]; at 11.0 µM 27% | [1]; at 33.0 µM 52% | [2]; at 1.2 µM -2% | [2]; at 3.7 µM 0% | [2]; at 11.0 µM 0% | [2]; at 33.0 µM 2% | [2]; at 100.0 µM 0% | [3]; at 1.2 µM -2% | [3]; at 3.7 µM -1% | [3]; at 11.0 µM -1% | [3]; at 33.0 µM -1% | [3]; at 100.0 µM 0% | [4]; at 1.2 µM 1% | [4]; at 3.7 µM 3% | [4]; at 11.0 µM 13% | [4]; at 33.0 µM 42% | [4]; at 50.0 µM 14% | [5]; at 1.2 µM 0% | [5]; at 3.7 µM -1% | [5]; at 11.0 µM 1% | [5]; at 33.0 µM 19% | [5]; at 50.0 µM -0.75% | [5]; at 100.0 µM 66% | [6]; at 1.2 µM 0% | [6]; at 3.7 µM -2% | [6]; at 11.0 µM 5% | [6]; at 33.0 µM 19% | [6]; at 100.0 µM 59% | [7]; at 50.0 µM 43.9% | [8]; at 1.2 µM -7% | [8]; at 3.7 µM -6% | [8]; at 11.0 µM -13% | [8]; at 33.0 µM -11% | [8]; at 100.0 µM -2% | [9]; at 50.0 µM 18.3% | [10]; at 1.2 µM -4% | [10]; at 3.7 µM -5% | [10]; at 11.0 µM -8% | [10]; at 33.0 µM -14% | [10]; at 50.0 µM -40.2% | [10]; at 100.0 µM -13% | [11]; at 1.2 µM -2% | [11]; at 3.7 µM 0% | [11]; at 11.0 µM -1% | [11]; at 33.0 µM -1% | [11]; at 100.0 µM 3% | [12]; at 1.2 µM -1% | [12]; at 3.7 µM 0% | [12]; at 11.0 µM 1% | [12]; at 33.0 µM 3% | [12]; at 100.0 µM 8% | [13]; at 1.2 µM 4% | [13]; at 3.7 µM 11% | [13]; at 11.0 µM 29% | [13]; at 33.0 µM 55% | [14] 0.3% | [15]; at 1.2 µM 44%
active: [1]; at 100.0 µM 81% | [4]; at 100.0 µM 79% | [13]; at 100.0 µM 78% | [15]; at 3.7 µM 82% | [15]; at 11.0 µM 90% | [15]; at 33.0 µM 93% | [15]; at 100.0 µM 94%

CC[C@](O)(C(=O)O)c1cc2n(c(=O)c1CO)Cc1cc3ccccc3nc1-2
active: [1]; at 1.2 µM 92% | [1]; at 3.7 µM 94% | [1]; at 11.0 µM 95% | [1]; at 33.0 µM 96% | [1]; at 100.0 µM 96% | [3]; at 33.0 µM 80% | [3]; at 100.0 µM 95% | [4]; at 1.2 µM 95% | [4]; at 3.7 µM 97% | [4]; [16] 97% | [4]; at 11.0 µM 97% | [4]; at 33.0 µM 97% | [4]; [17] 98% | [4]; at 50.0 µM 98.3% | [4]; at 100.0 µM 97% | [5]; at 3.7 µM 82% | [5]; [16] 95% | [5]; at 11.0 µM 94% | [5]; at 33.0 µM 95% | [5]; [17] 98% | [5]; at 50.0 µM 97% | [5]; at 100.0 µM 96% | [6]; at 11.0 µM 81% | [6]; at 33.0 µM 93% | [6]; at 100.0 µM 96% | [7]; [16] 88% | [7]; [17] 97% | [7]; at 50.0 µM 97.2% | [8]; at 11.0 µM 88% | [8]; at 33.0 µM 93% | [8]; at 100.0 µM 96% | [9]; [17] 96% | [9]; at 50.0 µM 87.8% | [10]; at 33.0 µM 91% | [10]; [17] 97% | [10]; at 50.0 µM 96.8% | [10]; at 100.0 µM 95% | [11]; at 11.0 µM 81% | [11]; at 33.0 µM 95% | [11]; at 100.0 µM 94% | [12]; at 11.0 µM 81% | [12]; at 33.0 µM 94% | [12]; at 100.0 µM 97%
inactive: [3]; at 1.2 µM -1% | [3]; at 3.7 µM 7% | [3]; at 11.0 µM 67% | [5]; at 1.2 µM 14% | [6]; at 1.2 µM 3% | [6]; at 3.7 µM 29% | [8]; at 1.2 µM -7% | [8]; at 3.7 µM 36% | [9]; [16] 66% | [10]; at 1.2 µM -16% | [10]; at 3.7 µM -3% | [10]; [16] 58% | [10]; at 11.0 µM 67% | [11]; at 1.2 µM -3% | [11]; at 3.7 µM 13% | [12]; at 1.2 µM 3% | [12]; at 3.7 µM 21%
